Experimental data as given in PubChem BioAssay (NCI).
Where “and” joins values, the source holds several entries; their conditions need not be identical. Equal entries are not always repeated. About 83,000 compounds went through this panel and 20% of them were active in at least one assay; those are over-represented in the sample as a whole.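 A percent growth of 40 corresponds to 60% growth inhibition; 0 means no net growth; -100 means all cells died. Active threshold: below 10.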 A number with no mark means an inactive call. Calls of active or inactive are those of the source.

The compounds below were run on HL-60(TB) leukemia (assay: NCI-60 one-dose screen, 48 h (100 = growth as untreated, 0 = no growth, -100 = all killed)). Settings: 10 µM unless noted.
`Cc1ccc(-c2noc(CC(=O)c3ccc([N+](=O)[O-])cc3)n2)cc1` showed a growth of 65.2%.
`C(#CCN1CCOCC1)CCCN1CCOCC1` was tested, and the growth was 93% and 127%.
`COc1cc2c(c(OC)c1OC)CCC(c1cccc(C(=O)Nc3cccc(Br)c3)c1)O2` (stereo not given) gave a growth of 101%.
For `O=S(=O)(NCCCNc1nccc(-c2c(-c3ccc(F)c(O)c3)nc3sccn23)n1)c1ccccc1`, the growth was 69.8%.
`CC(=O)c1nc(Nc2ccc(C)cc2)sc1C` showed a growth of 101%.
With `CNCc1cccc2c1OCCOCCOCCN(CCN1CCOCC1)S(=O)(=O)c1ccc(cc1)-c1cnc(N)c(n1)C(=O)N2` the growth was -23.5% (active).
For `CC[C@H](Nc1ncnc2nc[nH]c12)c1nc2cccc(NCc3ccc(C(=O)NO)o3)c2c(=O)n1-c1ccccc1`, the growth was 81.4%.
`CC1SC(=S)N(c2ccc(Cl)cc2)C1=O` (stereo not given) was tested, and the growth was 82.7% and 98.2%.
`O=C(O)c1ccc(=O)[nH]n1` was tested, and the growth was 111%.
In the case of `C#Cc1ccccc1NC(=O)c1sc2nc3c(cc2c1N)CCCCC3`, the growth is reported as 99.7%.
